Our source for the INHIBITION values is ChEMBL document CHEMBL4513216, “Probing the Open Global Health Chemical Diversity Library for Multistage-Active Starting Points for Next-Generation Antimalarials” (ACS Infect Dis, 2020).

Out of some 68,000 compounds screened, about 2,700 (4%) showed an effect of 50% or more. Shown is part of a subset that was picked to be rich in strong results.

This assay has as its system Plasmodium berghei. Kind of assay: Screen against P. berghei liver stage (PbLuc), transformed with Luciferase, at 2uM. It is filed as functional, HepG2. Conditions: tested at 2 uM.
In the case of `COc1ccc(-c2ncc(-c3nccn3CCN(C)C)cn2)cc1`, the INHIBITION is 10.63%.

For the compound `Cn1nc(CNC(=O)NCc2ccc(Cl)cc2)c2c1CCOC2`, the INHIBITION is listed as -18.29%. For `Cc1ncc2c(n1)CN(Cc1nc(-c3ccsc3)oc1C)CC2` the value was 31.05%; for `Cc1cnn(CC2CN(Cc3nc(C)no3)CCO2)c1` (centres undefined), -35.62%; for `CC1CCCN(CCNC(=O)c2scnc2Cl)C1` (centres undefined), 78.42%. The same measure for `COCC(=O)N(CCC(=O)OC)CC1CCCO1` (centres undefined): 10.4%; for `O=C(CO)N1CCOC2(CCCN(c3ncc(F)cn3)C2)C1` (centres undefined): 14.27%. The same measure for `Cn1nc2c(cc1=O)CN(Cc1nnc(-c3ccco3)o1)CC2`: -32.49%; for `O=C1N(CC2CCCC2)CCC12CCN(c1ncc(F)cn1)CC2`: 61.15%; for `CC(C)(C)c1nc(CN2CCCC2c2nnc3ccccn23)no1` (centres undefined): -12.01%. In the case of `CC(C)NC(=O)CC1[C@H]2CN(C(=O)Cc3ccccn3)C[C@@H]12` (some centres undefined), the INHIBITION is listed as 33.39%. The same measure for `CCC1=N[C@@]2(CC[C@@H]3CN(CC4CC4)C[C@@H]32)C(=O)N1`: -26.61%; for `CCN(CCNC(=O)Nc1nnc(C)s1)C(=O)OC(C)(C)C`: 57.98%; for `O=C1COc2ccc(C(=O)NS(=O)(=O)c3cc(F)ccc3F)cc2N1`: -9.66%. The same measure for `CNS(=O)(=O)c1cc(C(=O)N(C)Cc2sccc2C)c(C)o1`: 10.48%; for `CNC(=O)C(C)CN(C)C(=O)Nc1cc(F)cc(Br)c1` (centres undefined): -0.47%; for `Cc1nc(CN2CCCC(NCCCOc3ccc(F)cc3)C2)no1` (centres undefined): 4.18%. Regarding `CSc1ccsc1C(=O)NC(C)c1ccc2c(c1)CCC(=O)N2` (centres undefined), the INHIBITION stood at 0.48%. The same measure for `COc1cccc(CN(C)Cc2cccc(C#N)c2)c1OC`: 3.3%.

For the compound `CN(C)CCNC(=O)c1cc(-c2cnc(N3CCCC3)nc2)cn1C`, the INHIBITION was 9.79%. For `Brc1cccc(C2(CNCc3cc[nH]c3)CCOCC2)c1` the value was 10.93%; for `CS(=O)(=O)CCNCc1ccc(OCc2ccncc2)cc1`, -117.21%; for `CCCc1nnsc1C(=O)N1CCN(CC(C)O)CC1` (centres undefined), -47.97%. For `CCC(O)C1CCN(C(=O)Nc2nc(-c3ccccc3)ns2)CC1` (centres undefined) the value was 57.92%; for `Cc1c(CN2CCCC(C(=O)Nc3ccccc3)C2)cc(C#N)n1C` (centres undefined), 9.63%. As to `Cc1ccnn1CC(=O)N1CCN(C2CCc3ccccc3C2)CC1` (centres undefined), the INHIBITION was 46.02%. For `O=C(Cn1cnc(NC(=O)CC2CCCC2)n1)NCc1ccccc1` the value was 67.59%. The same measure for `O=C(NCC1CCOC1)c1cc(-c2cccc(Cl)c2)[nH]n1` (centres undefined): 47.03%; for `Cc1cc(CN2CCC(CNS(=O)(=O)c3ccc(Br)s3)CC2)c(C)o1`: 23.96%.
